Records with an inconclusive call do not appear. Where a call stands in place of a potency, no number is given. Active and inactive are the calls of the source. Calls come from the whole dose curve; as a rule, active = well fitted activation curve with a large enough effect in the repeat runs; inconclusive = weak or mixed curves; inactive = no such curve, though single readings can be large or run the other way.
Experiment: qHTS assay for small molecules that induce genotoxicity in human embryonic kidney cells expressing luciferase-tagged ATAD5 (AID 651632); note: nearly all actives have a fitted effect of over 15% in size
Conditions: HEK293T ATAD5-luciferase induction, 16 h; series mostly up to 83.3 µM
From the text: U.S. Tox21 Program National Center for Advancing Translational Sciences [NCATS] NIH Chemical Genomics Center [NCGC] U.S. Environmental Protection Agency [EPA] National Institutes of Environmental Health Sciences [NIEHS] National Toxicology Program [NTP] U.S. Food and Drug Administration [FDA] Tox21 Assay Overview: As cancer cells divide rapidly and during every cell division they need to duplicate their genome by DNA replication. The failure to do so results in the cancer cell death. Based on this concept, many chemotherapeutic agents were developed but have limitations such as low efficacy and severe side effects etc. A new cell based assay was developed to find the compounds that effectively block DNA replication either by directly damaging DNA or by inhibiting other cellular mechanisms. Enhanced Level of Genome Instability Gene 1 (ELG1; human ATAD5) protein levels increase in response to various types of DNA damage. Using a luciferase reporter-gene tagged with ATAD5, a cell-based assay [developed by Kyungjae Myung, NHGRI, NIH] was used to measure the induction of ATAD5 in human embryonic kidney cells (HEK293T). So, increase in luciferase activity can be used to identify the compounds that cause genetic stress.
Tox21 Assay Protocol Summary: For genotoxicity screening, 2,000 cells in 5 uL/well were dispensed into white, solid-bottom 1536-well plates using a Multidrop Combi (Thermo Scientific) dispenser. Following transfer of 23 nL compound or DMSO vehicle by a pin tool, the plates were incubated 16 hr at 37C and 5% CO2. 5 ul Amplite (AAT Bioquest, Inc.) was then added to each plate and following 30 min incubation at room temperature, luciferase activity was quantified on a ViewLux CCD-based plate reader.

| SMILES | Potency |
| --- | --- |
| Oc1c(Br)c(Br)c(Br)c(Br)c1Br | inactive |
| c1ccc2cc3c(cc2c1)-c1cccc2cccc-3c12 | inactive |
| C[C@]12CC[C@H]3[C@@H](CCC4=CC(=O)CC[C@@]43C)[C@@H]1CC[C@@H]2O | inactive |
| CC1(c2ccc(Oc3ccccc3)cc2)OC(=O)N(Nc2ccccc2)C1=O (stereo not given) | inactive |
| CC(C)(C)c1ccc(CSc2cnn(C(C)(C)C)c(=O)c2Cl)cc1 | inactive |
| Clc1ccc(-c2ccc(Cl)c(Cl)c2Cl)c(Cl)c1Cl | inactive |
| OC(c1ccc(Cl)cc1)(c1ccc(Cl)cc1)C(Cl)(Cl)Cl | inactive |
| CC(C)CCCCCOC(=O)c1ccccc1C(=O)OCCCCCC(C)C | inactive |
| C1CCC2CCCCC2C1 (stereo not given) | inactive |
| CC(C)(C)c1cc([N+](=O)[O-])cc(C(C)(C)C)c1O | inactive |
| Clc1ccc(C(c2ccc(Cl)cc2)C(Cl)(Cl)Cl)cc1 | inactive |
| C[C@H]1O[C@@H](O[C@H]2[C@@H](O)C[C@H](O[C@H]3[C@@H](O)C[C@H](O[C@H]4CC[C@@]5(C)[C@H](CC[C@@H]6[C@@H]5CC[C@]5(C)[C@@H](C7=CC(=O)OC7)CC[C@]65O)C4)O[C@@H]3C)O[C@@H]2C)C[C@H](O)[C@@H]1O | inactive |
| O=[N+]([O-])c1cc([N+](=O)[O-])c2ccccc2c1 | inactive |
| CC(C)(O)c1cnn2c(-c3ccc(F)c(-c4c(F)cccc4C#N)c3)cnc2n1 | inactive |
| Cc1cc(C(F)(C(F)(F)F)C(F)(F)F)ccc1NC(=O)c1cccc(I)c1C(=O)NC(C)(C)CS(C)(=O)=O | inactive |
| C[C@@H]1O[C@@H](O[C@H]2C[C@@H](O)[C@]3(CO)[C@H]4[C@H](O)C[C@]5(C)[C@@H](C6=CC(=O)OC6)CC[C@]5(O)[C@@H]4CC[C@]3(O)C2)[C@H](O)[C@H](O)[C@H]1O | inactive |
| CCCCCCCCCBr | inactive |
| CCOc1cc(C(C)(C)C)ccc1C1COC(c2c(F)cccc2F)=N1 (stereo not given) | inactive |
| CCCCCCCCCCCCCC[P+](CCCCCC)(CCCCCC)CCCCCC (tested in a mixture with another compound) | inactive |
| CS(=O)(=O)c1ccc(C(=O)C2C(=O)CCCC2=O)c([N+](=O)[O-])c1 | inactive |

| SMILES | Potency |
| --- | --- |
| CC(C)CC(C)N (stereo not given) | inactive |
| CC1(C)C(/C=C(\Cl)C(F)(F)F)C1C(=O)OC(C#N)c1cccc(Oc2ccccc2)c1 (stereo not given) | inactive |
| Clc1ccc(C(c2ccccc2Cl)C(Cl)(Cl)Cl)cc1 (stereo not given) | inactive |
| CCCOCC(=Nc1ccc(Cl)cc1C(F)(F)F)n1ccnc1 | inactive |
| CCOCn1c(-c2ccc(Cl)cc2)c(C#N)c(Br)c1C(F)(F)F | inactive |
| CC(C)[C@H](C(=O)OC(C#N)c1cccc(Oc2ccccc2)c1)c1ccc(OC(F)F)cc1 (stereo not given in full) | inactive |
| CC(C)OS(C)(=O)=O | inactive |
| Nc1ccccc1C(=O)OC/C=C/c1ccccc1 | inactive |
| Oc1ccc2ccc3cccc4ccc1c2c34 | inactive |
| Nc1ccc(Cc2ccc(N)c(Cl)c2)cc1Cl | inactive |
| C=CCC1=C(C)C(OC(=O)C2C(C=C(C)C)C2(C)C)CC1=O (stereo not given) | inactive |
| O=c1ssc(Cl)c1Cl | inactive |
| CN(C)S(=O)(=O)N(SC(F)(Cl)Cl)c1ccccc1 | inactive |
| Cc1cc(SCc2sc(-c3ccc(C(F)(F)F)c(F)c3)nc2C)ccc1OCC(=O)O | inactive |
| Cc1c(Cl)c(=O)oc2cc(OP(=O)(OCCCl)OCCCl)ccc12 | inactive |
| Fc1cccc(Cl)c1CCl | inactive |
| Oc1ccc(C2(c3ccc(O)cc3)c3ccccc3-c3ccccc32)cc1 | inactive |
| CCc1nn(C)c(C(=O)NCc2ccc(C(C)(C)C)cc2)c1Cl | inactive |
| CC(C)C1CCC(Cc2ccc(Cl)cc2)C1(O)Cn1cncn1 (stereo not given) | inactive |
| CC[C@H](C)[C@H]1O[C@]2(C=C[C@@H]1C)C[C@@H]1C[C@@H](C/C=C(\C)[C@@H](O[C@H]3C[C@H](OC)[C@@H](O[C@H]4C[C@H](OC)[C@@H](O)[C@H](C)O4)[C@H](C)O3)[C@@H](C)/C=C/C=C3\CO[C@@H]4[C@H](O)C(C)=C[C@@H](C(=O)O1)[C@]34O)O2 | inactive |
